PubChem BioAssay
The source made the active and inactive calls. Unless noted, how the calls were made is not given here.

What was measured:
[1] = tested on: Wnt5a (protein binding on small-molecule microarray); experiment: Wnt5a binders on small-molecule microarray, primary screen, biophysical, 635/667 nm fluorescence (AID 1142); conditions: 635 nm fluorescence, higher = more signal;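 further: fluorescence read at 667 nm with signal to noise per printed feature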
[2] = cell viability in Huh7 cells, primary screen, cytotoxicity control for HCV replication inhibitor project, CellTiter-Glo luminescence, basal, 48 h (AID 1143); conditions: Huh7 HCV replicon, higher = more signal, called active from +8 up or from −8 down;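 further: Huh7 hepatoma cells carrying a hepatitis C replication reporter with no stimulus; test concentration not given here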
[3] = P. aeruginosa biofilm formation inhibitors, primary screen, PAO1 strain, BacTiter-Glo luminescence, LB-PBS (AID 1144); conditions: 12 h, higher = more signal
[4] = CREB reporter modulators without forskolin, primary screen, cell-based, PC12, CRE-LacZ reporter, unstimulated (AID 1145); conditions: no forskolin, luminescence, 4.5 h, higher = more signal, called active from +8 up or from −8 down
[5] = CREB reporter modulators under forskolin, primary screen, cell-based, PC12, CRE-LacZ reporter, forskolin-stimulated (AID 1146); conditions: luminescence, 4.5 h, higher = more signal, called active from +8 up or from −8 down;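 further: PC12 cells with 6xCRE LacZ reporter stimulated by forskolin 10 µM; beta-galactosidase reporter signal reflecting CREB driven transcription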
[6] = biological target: Streptavidin (Streptomyces avidinii) (UniProt P22629); experiment: streptavidin binders on small-molecule microarray, primary screen, artefact control for SMM compound annotation, biophysical, 635/667 nm fluorescence (AID 1147); conditions: streptavidin binding, higher = more signal;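 further: signal reflects streptavidin binding to arrayed compounds as a control protein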
[7] = small-molecule binders of probe aInhba, primary screen, biochemical, small-molecule microarray, 635/667 nm fluorescence (AID 1148); conditions: higher = more signal;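 further: score merges 667nm spot fluorescence with signal-to-noise for antibody binding to printed compounds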
Torsin-1A (Homo sapiens) [8] = biological target: Torsin-1A (Homo sapiens) (UniProt O14656); experiment: torsin A binders from cell lysate, primary screen, small-molecule microarray, wild-type, 635/667 nm (AID 1149); conditions: COS7 hTOR1A-WT lysate, 635 nm fluorescence, higher = more signal
Torsin-1A (Homo sapiens) [9] = biological target: Torsin-1A (Homo sapiens) (UniProt O14656); experiment: small-molecule binders of mutant TOR1A in lysate, primary screen, cell lysate, small-molecule microarray, COS7 lysate, 635/667 nm fluorescence (AID 1150); conditions: COS7 hTOR1A mutant lysate, 635 nm fluorescence, higher = more signal;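 further: score pools 667 nm emission and signal to noise measuring lysate protein binding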
[10] = tested on: Sonic hedgehog protein (Shh); experiment: small-molecule binders of Shh protein, primary screen, biochemical, small-molecule microarray, 635/667 nm fluorescence (AID 1151); conditions: small-molecule microarray binding, 635 nm fluorescence; higher = more signal;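 further: Shh protein binding to compounds spotted on small-molecule microarray slides; score combines spot fluorescence intensity with signal-to-noise across triplicate slides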

Streptavidin (Streptomyces avidinii), sequence (P22629 whole entry, looked up): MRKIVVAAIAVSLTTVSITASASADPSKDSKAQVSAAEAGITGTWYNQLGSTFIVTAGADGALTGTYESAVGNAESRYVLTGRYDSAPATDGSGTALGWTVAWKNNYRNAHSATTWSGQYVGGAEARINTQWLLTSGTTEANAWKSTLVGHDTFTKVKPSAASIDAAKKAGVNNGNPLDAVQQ
Torsin-1A (Homo sapiens), sequence (O14656 whole entry, looked up): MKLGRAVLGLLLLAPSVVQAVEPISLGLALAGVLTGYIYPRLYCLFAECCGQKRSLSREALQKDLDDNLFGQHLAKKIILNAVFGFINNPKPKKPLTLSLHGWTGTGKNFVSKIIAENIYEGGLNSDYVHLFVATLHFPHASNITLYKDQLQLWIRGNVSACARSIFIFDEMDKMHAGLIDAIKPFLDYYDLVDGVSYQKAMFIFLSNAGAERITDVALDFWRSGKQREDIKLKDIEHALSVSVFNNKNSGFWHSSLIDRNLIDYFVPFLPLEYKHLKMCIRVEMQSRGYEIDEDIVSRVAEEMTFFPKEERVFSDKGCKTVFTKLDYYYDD

| SMILES | composite z-score [1] | z-score [2] | z-score [3] | z-score [4] | z-score [5] | composite z-score [6] | composite z-score [7] | composite z-score (Torsin-1A (Homo sapiens) [8]) | composite z-score (Torsin-1A (Homo sapiens) [9]) | composite z-score [10] |
| --- | --- | --- | --- | --- | --- | --- | --- | --- | --- | --- |
| COCCCNC(=O)[C@]1(Cc2ccccc2CN=[N+]=[N-])N=C(c2ccc(OCCCO)cc2)O[C@@H]1c1ccccc1N=[N+]=[N-] | 0.693 | -4.12 (inactive) | 0.206 (inactive) | 2 (inactive) | -0.786 (inactive) | 0.437 | 0.4 | 0.637 | 0.557 | -0.448 |
| CC(CO)N1C(=O)[C@@H]2[C@H]3C(=O)OCC=C[C@H]3OC23C=CCN(c2ccc4ccccc4c2)C(=O)[C@@H]13 (stereo not given in full) | -1.02 | 0.417 (inactive) | 1.19 (inactive) | 0.862 (inactive) | -0.702 (inactive) | -1.06 | -0.128 | -2.15 | -1.05 | -1.19 |
| COCCCNC(=O)[C@@]1(Cc2ccccc2I)c2ccccc2C(=O)N(Cc2ccccc2C(F)(F)F)[C@H]1c1ccc(CO)cc1 | -0.347 | -2.13 (inactive) | -0.528 (inactive) | -0.619 (inactive) | 1.15 (inactive) | -0.253 | -0.016 | 0.0167 | -0.0514 | -0.414 |
| C=CC[C@]12N=C(c3ccc(OCCCO)cc3)O[C@H]1c1ccccc1N(CCC)C2=O | 0.587 | -3.39 (inactive) | 0.552 (inactive) | 0.866 (inactive) | -0.743 (inactive) | -0.256 | 0.562 | 0.234 | 0.397 | 1.61 |
| COc1ccc([Si](C)(C)[C@H]2[C@H](CC(=O)N3CCC[C@H]3CO)O[C@@]3(C(=O)N(Cc4cccc(N5CCCCC5=O)c4)c4ccccc43)[C@@H]2C)cc1 | -0.108 | -1.39 (inactive) | -0.00805 (inactive) | 2.88 (inactive) | -0.314 (inactive) | 0.233 | -0.128 | 0.593 | 0.812 | 2.01 |
| Cc1ccc(S[C@]2(C(=O)NCCN3CCOCC3)CC(=O)N(C(C)C)[C@@H]2c2ccc(CO)cc2I)cc1 | -0.141 | -2.88 (inactive) | -0.121 (inactive) | -0.116 (inactive) | -0.395 (inactive) | -0.676 | 0.0228 | -0.533 | -0.26 | -0.0348 |
| C=C(CCCC)C(=O)CC[C@@H](OC(C)=O)c1ccc(OCCO)cc1 | 0.791 | -0.742 (inactive) | -1.12 (inactive) | 0.653 (inactive) | -0.101 (inactive) | -0.871 | 0.0154 | 1.34 | 0.084 | 1.52 |
| CCCCC(=C=CC[C@H](O)c1ccccc1OCCO)CCO | -0.0677 | -0.0854 (inactive) | 0.235 (inactive) | 4.29 (inactive) | 1.37 (inactive) | -0.356 | -0.0762 | -0.309 | 0.0868 | 0.704 |
| CC(C)C[C@@H]1NC(=O)[C@@H]2C[C@H](C(=O)NCCCCCNC(=O)CS)[C@H](c3ccc(O)cc3)N2C1=O | -0.025 | -4.33 (inactive) | -0.455 (inactive) | -0.809 (inactive) | -0.661 (inactive) | -0.799 | -0.045 | 1.87 | 2.08 | 1.99 |
| O=C1O[C@@H](c2ccccc2)[C@@H](c2ccccc2)N2[C@@H](c3ccccc3OCCO)[C@]3(C(=O)Nc4ccc(C#CC5(O)CCCCCC5)cc43)[C@@H](C(=O)N3CCCCCCC3)[C@H]12 | 2.35 | -5.6 (inactive) | -0.349 (inactive) | -0.168 (inactive) | 0.306 (inactive) | 2.41 | 2.16 | 3.29 | 3.08 | 2.06 |
| COc1ccc([Si](C)(C)[C@H]2[C@H](CC(=O)N3CCC[C@H]3CO)O[C@@]3(C(=O)N(C)c4c(Br)cc(C)cc43)[C@@H]2C)cc1 | 1.55 | -1.11 (inactive) | -0.518 (inactive) | 0.758 (inactive) | 1.09 (inactive) | 3.28 | 0.462 | 2.05 | 1.5 | 1.6 |
| CCOC(=O)C[C@H]1[C@H](OC(=O)c2ccccc2-c2ccccc2)[C@@H](NC(=O)CC(C)C)c2cc(OCCCO)ccc2N1C(=O)c1ccccc1 | 0.167 | -0.715 (inactive) | -0.829 (inactive) | 1.94 (inactive) | -0.103 (inactive) | -0.31 | -0.0178 | -0.278 | -0.161 | 1.51 |
| COCCOC(=O)N1C(=O)[C@@]2(c3cc(C#CC4=CCCCC4)ccc31)[C@H](c1ccc(O)cc1)N1[C@H](c3ccccc3)[C@H](c3ccccc3)OC(=O)[C@H]1[C@@H]2C(=O)N1CCc2cc(OC)c(OC)cc2C1 | -0.0266 | -0.713 (inactive) | 0.315 (inactive) | -0.375 (inactive) | 0.109 (inactive) | 0.112 | 0.103 | 0.175 | 0.893 | 0.514 |
| COCCOC(=O)N1C(=O)[C@@]2(c3cc(C#CCC(C(=O)OC)C(=O)OC)ccc31)[C@H](c1ccc(O)cc1)N1[C@H](c3ccccc3)[C@H](c3ccccc3)OC(=O)[C@H]1[C@@H]2C(=O)N1CCc2cc(OC)c(OC)cc2C1 | 0.227 | -0.233 (inactive) | 0.12 (inactive) | 0.0384 (inactive) | 0.118 (inactive) | -0.341 | 0.0714 | 0.0553 | 0.391 | 1.31 |
| CC(C)(C)OC(=O)N1[C@@H](C=C(Br)Br)COC1(C)C | -0.0677 | -2.04 (inactive) | 0.278 (inactive) | -0.104 (inactive) | 0.0695 (inactive) | 0.29 | -0.15 | 0.396 | 0.656 | 0.938 |
| C=C(COC)C(=O)CC[C@H](OC(C)=O)c1ccc(CO)o1 | -0.0261 | -2.28 (inactive) | -0.824 (inactive) | -0.0884 (inactive) | 0.464 (inactive) | -0.0888 | -0.101 | -0.675 | -0.337 | 1.55 |
| COCCOC(=O)N1C(=O)[C@@]2(c3cc(C#CCNC(N)=O)ccc31)[C@H](c1ccc(O)cc1)N1[C@H](c3ccccc3)[C@H](c3ccccc3)OC(=O)[C@H]1[C@@H]2C(=O)N1CCc2cc(OC)c(OC)cc2C1 | 0.0981 | -0.483 (inactive) | 0.389 (inactive) | -0.0515 (inactive) | -0.379 (inactive) | 0.468 | -0.0448 | -0.0669 | 0.148 | 0.97 |
| CCOC(=O)C1=CC[C@@H](c2ccccc2)N(S(=O)(=O)c2ccc(C)cc2)[C@@H]1C#N | 0.0432 | -2.54 (inactive) | -0.232 (inactive) | -0.266 (inactive) | 40.6 (active) | 0.814 | -0.128 | 0.0512 | 0.291 | -0.0766 |
| CCCNC(=O)[C@@]1(Sc2ccc(C)cc2)CC(=O)N(Cc2cc(C(F)(F)F)cc(C(F)(F)F)c2)[C@@H]1c1ccc(CO)cc1 | -0.139 | -4.41 (inactive) | 0.503 (inactive) | -0.554 (inactive) | 0.448 (inactive) | -1.08 | -0.0963 | -0.11 | -0.155 | -0.0508 |
| COCCOC(=O)N1C(=O)[C@@]2(c3cc(C#CCCO)ccc31)[C@H](C(=O)N1CCN(c3ncccn3)CC1)[C@H]1C(=O)O[C@H](c3ccccc3)[C@H](c3ccccc3)N1[C@@H]2c1ccc(OCCO)cc1 | 0.624 | -0.445 (inactive) | 0.386 (inactive) | 1.05 (inactive) | 0.136 (inactive) | 1.26 | 0.0528 | -0.279 | 0.458 | 1.99 |
| COC(=O)[C@@]1(Cc2ccc(OC)cc2)[C@@H]2[C@@H](CC(=O)[C@H]2CC(=O)C(=O)N(C)C)CN1C(=O)c1ccccc1 | 2.06 | -3.89 (inactive) | 0.327 (inactive) | 0.39 (inactive) | 0.247 (inactive) | 1.79 | 1.83 | -0.0909 | 0.452 | 0.326 |
